Assay outcomes as filed in PubChem.
ATXN2 expr inh: Primary qHTS for Inhibitors of ATXN expression | HEK-293 ATXN2-luciferase reporter, luminescence, 24 h | Potency, µM (doses to about 57 µM), for the others: at the top dose activity change, negative = inhibition, actives largely listed as inhibitors | 360,000 tested, 0.72% active; note: % is set by controls: 0 for no effect and ±100 for the full control effect; nearly all actives have a fitted effect of over 55% in size
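ATXN2-luciferase reporter cells (luciferase flanked by upstream and downstream ATXN2 gene portions) were treated 24 h at 37 °C with compounds at up to 57 uM. SteadyGlo luminescence gave expression; GF-AFC fluorescence gave viability.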
DT40 TDP1 CPT: qHTS for Inhibitors of human tyrosyl-DNA phosphodiesterase 1 (TDP1): qHTS in cells in presence of CPT; Potency, µM (top dose mostly 46.2 µM), for inactives: at the top dose activity change, negative = growth inhibition, hits mostly inhibitors; AID 686979, 2013; chicken DT40 Tdp1-/-;hTDP1 cells + 20 nM CPT, ATP luminescence, 48 h; 420,000 tested, 12% active; note: % is set by controls: 0 for no effect and ±100 for the full control effect; nearly all actives have a fitted effect of over 55% in size
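Cell growth measured by CellTiter-Glo luminescence after a minimum 48 h, 37 C compound exposure with 20 nM CPT in Tdp1-knockout DT40 cells stably expressing hTDP1, seeded 400/well; qHTS titration format.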
DT40 TDP1 no CPT: qHTS for Inhibitors of human tyrosyl-DNA phosphodiesterase 1 (TDP1): qHTS in cells in absence of CPT; DT40 Tdp1-/- hTDP1 cells, no CPT, ATP luminescence, 48 h; Potency, µM (titrated, usually from 46.2 µM), for the others: at the top dose activity change, negative = growth inhibition, usual class: inhibitors; 420,000 tested, 15% active; AID 686978, 2013; note: % is set by controls: 0 for no effect and ±100 for the full control effect; nearly all actives have a fitted effect of over 55% in size
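Chicken DT40 Tdp1-/- cells complemented with human TDP1, screened without camptothecin (DMSO vehicle only), 400 cells/well. Compounds pin-transferred, cells incubated at 37 °C for at least 48 hr. Growth read as ATP-dependent luminescence (CellTiter-Glo, 30 min at RT).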
HepG2 viability: qHTS for Inhibitors of TGF-b: Cytotox Counterscreen | HepG2 CAGA-GFP viability, ATP luminescence, 18 h | Potency, µM (doses to about 46.1 µM), for inactives: at the top dose activity change, negative = cytotoxicity, actives largely listed as cytotoxic | 410,000 tested, 0.76% active | AID 588856, 2011
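HepG2 CAGA-GFP cells (1000/well, DMEM with 1% FBS) received compound, then TGF-beta at 500 pg/mL final, and were incubated 18 hours at 37 degrees C. Viability was read by CellTiter-Glo luminescence. Media-only wells were set as complete cell-killing and DMSO as no toxicity.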
S2 tox: Viability Counterscreen for Primary qHTS for Inhibitors of ATXN expression; S2 cells (HEK-293 line with an ATXN2-luciferase reporter) viability, CellTiter-Fluor protease fluorescence, 24 h; Potency, µM (highest dose often 56.7 µM), actives largely listed as cytotoxic; 400,000 tested, 0.49% active; AID 651635, 2014; note: nearly all actives have a fitted effect of over 40% in size
TGFb SMAD3 inh: qHTS for Inhibitors of TGF-b; HepG2 CAGA-GFP TGF-b/SMAD3 reporter, GFP fluorescence, 18 h; TGF-beta stimulated, 500 pg/mL final; Potency, µM (series often up to 46.1 µM), for inactives: at the highest dose activity, negative = inhibition, hits mostly inhibitors; 410,000 tested, 1.2% active; AID 588855, 2011; note: % is set by controls: 0 for no effect and ±100 for the full control effect; nearly all actives have a fitted effect of over 65% in size
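Inhibition of TGF-beta-driven CAGA-GFP reporter expression in HEPG2 cells is measured by cellular GFP fluorescence after 18 h stimulation with 500 pg/mL recombinant TGF-beta in 1% FBS medium at 37 degrees C.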
Active calls of the source: *. Sampled rows, rich in hits. Any-hit rate of the full collection: about 17%. Calls come from the whole dose curve; as a rule, active = well fitted curve in the direction sought with a large enough effect; inconclusive = small, poorly fitted or top-dose-only effect, or another doubt; inactive = no such curve, though single readings can be large; an effect the other way counts as inactive or inconclusive. Potency is the fitted concentration of half-maximal effect.

`CCOC(=O)Cc1c(C)nc2c(-c3cccc(Br)c3)cnn2c1C` gave ATXN2 expr inh -1%, DT40 TDP1 CPT inconclusive, DT40 TDP1 no CPT 21µM*, HepG2 viability 8%, S2 tox inactive and TGFb SMAD3 inh 4%.
`CN(CC(=O)Nc1ccc(Cl)c(C(F)(F)F)c1)C(=O)Cc1cccs1` gave ATXN2 expr inh -17%, DT40 TDP1 CPT inconclusive, DT40 TDP1 no CPT inconclusive, HepG2 viability -12%, S2 tox inactive and TGFb SMAD3 inh -17%.
Screening N#Cc1ccc(OC(=O)C2CCN(C3=NS(=O)(=O)c4ccccc43)CC2)cc1 returned ATXN2 expr inh -12%, DT40 TDP1 CPT -26%, DT40 TDP1 no CPT -8%, HepG2 viability 2%, S2 tox inactive and TGFb SMAD3 inh 5%.
`O=C1CSC2(C(=O)N3CCCc4cccc2c43)N1c1cccc(C(F)(F)F)c1` (centres undefined) gave ATXN2 expr inh -7%, DT40 TDP1 CPT 21µM*, DT40 TDP1 no CPT inconclusive, HepG2 viability -1%, S2 tox inactive and TGFb SMAD3 inh inconclusive.
`CCc1nc2ccc(C(=O)NCCCn3ccnc3)cn2c1N(CC)CCN(C)C` gave ATXN2 expr inh 1%, DT40 TDP1 CPT -17%, DT40 TDP1 no CPT 0%, HepG2 viability -8%, S2 tox inactive and TGFb SMAD3 inh 7%.
For CN(C)C(=O)N1CCC(C(=O)NCc2ccccc2)CC1 the results were ATXN2 expr inh 2%, DT40 TDP1 CPT -10%, DT40 TDP1 no CPT -11%, HepG2 viability -1%, S2 tox inactive and TGFb SMAD3 inh 6%.
`O=C(Cc1ccc(S(=O)(=O)N2CCOCC2)s1)Nc1cc(C(F)(F)F)ccc1N1CCCC1` gave ATXN2 expr inh -30%, DT40 TDP1 CPT inconclusive, DT40 TDP1 no CPT 21µM*, HepG2 viability -13%, S2 tox inactive and TGFb SMAD3 inh -29%.
`Cc1ccc(C(=O)NC(C)c2ccc(C)c(C)c2)s1` (centres undefined) gave ATXN2 expr inh 7%, DT40 TDP1 CPT inconclusive, DT40 TDP1 no CPT inconclusive, HepG2 viability 17%, S2 tox inactive and TGFb SMAD3 inh 3%.
Screening CC(C)CCNC(=O)Cn1cc(S(=O)(=O)Cc2ccc(F)cc2)c2ccccc21 returned DT40 TDP1 CPT 26µM*, DT40 TDP1 no CPT inconclusive, HepG2 viability -38% and TGFb SMAD3 inh inconclusive.
For O=C(Cc1ccc(S(=O)(=O)N2CCOCC2)s1)Nc1ccccc1N1CCCC1 the results were ATXN2 expr inh -3%, DT40 TDP1 CPT 16µM*, DT40 TDP1 no CPT 15µM*, HepG2 viability -22%, S2 tox inactive and TGFb SMAD3 inh -23%.
O=Nc1c(O)n(Cc2ccc(Cl)cc2Cl)c2ccccc12 was read as ATXN2 expr inh 1%, DT40 TDP1 CPT -16%, DT40 TDP1 no CPT -27%, HepG2 viability 5µM*, S2 tox inactive and TGFb SMAD3 inh inconclusive.
`CCOC(=O)N1CCN(C(=S)NC(=O)c2ccnn2C)CC1` gave ATXN2 expr inh -12%, DT40 TDP1 CPT 4%, DT40 TDP1 no CPT -4%, HepG2 viability -3%, S2 tox inactive and TGFb SMAD3 inh 6%.
